For six compounds, inhibition results are on record in ChEMBL document CHEMBL1961873, “Compounds: GSK PKIS; Assays: Nanosyn kinase panel” (2012).

The structures appear in SMILES notation.

Assay [1] deals with Tyrosine-protein kinase ABL1 (Homo sapiens), P00519 [T315I]. The note with it: at 1 µM.
Assay [2] deals with Tyrosine-protein kinase ABL1 (Homo sapiens), P00519 [Y253F]. The note with it: at 0.1 µM.
For assay [3] the test system is unchanged. The note with it: at 1 µM.
The target of assay [4] is Tyrosine-protein kinase ABL1 (Homo sapiens) (UniProt P00519). The conditions noted are these: at 0.1 µM.
For assay [5] the target is unchanged. The conditions noted are these: at 1 µM.
For assay [6], the target named is ALK tyrosine kinase receptor (Homo sapiens) (UniProt Q9UM73). The note with it: at 0.1 µM.
For assay [7] the target is unchanged. The conditions noted are these: at 1 µM.
Assay [8] deals with Tyrosine-protein kinase ABL2 (Homo sapiens) (UniProt P42684). The note with it: at 0.1 µM.
For assay [9] the target is unchanged. The conditions noted are these: at 1 µM.
In assay [10] the target is Tyrosine-protein kinase receptor UFO (Homo sapiens) (UniProt P30530). The note with it: at 0.1 µM.
The target is the same in assay [11]. The conditions noted are these: at 1 µM.
Assay [12] concerns the target Tyrosine-protein kinase Blk (Homo sapiens) (UniProt P51451). The note with it: at 0.1 µM.
For assay [13] the target is unchanged. The note with it: at 1 µM.
Assay [14] deals with T1, Cytoplasmic tyrosine-protein kinase BMX (Homo sapiens) (UniProt P51813).
T1 sequence (whole entry): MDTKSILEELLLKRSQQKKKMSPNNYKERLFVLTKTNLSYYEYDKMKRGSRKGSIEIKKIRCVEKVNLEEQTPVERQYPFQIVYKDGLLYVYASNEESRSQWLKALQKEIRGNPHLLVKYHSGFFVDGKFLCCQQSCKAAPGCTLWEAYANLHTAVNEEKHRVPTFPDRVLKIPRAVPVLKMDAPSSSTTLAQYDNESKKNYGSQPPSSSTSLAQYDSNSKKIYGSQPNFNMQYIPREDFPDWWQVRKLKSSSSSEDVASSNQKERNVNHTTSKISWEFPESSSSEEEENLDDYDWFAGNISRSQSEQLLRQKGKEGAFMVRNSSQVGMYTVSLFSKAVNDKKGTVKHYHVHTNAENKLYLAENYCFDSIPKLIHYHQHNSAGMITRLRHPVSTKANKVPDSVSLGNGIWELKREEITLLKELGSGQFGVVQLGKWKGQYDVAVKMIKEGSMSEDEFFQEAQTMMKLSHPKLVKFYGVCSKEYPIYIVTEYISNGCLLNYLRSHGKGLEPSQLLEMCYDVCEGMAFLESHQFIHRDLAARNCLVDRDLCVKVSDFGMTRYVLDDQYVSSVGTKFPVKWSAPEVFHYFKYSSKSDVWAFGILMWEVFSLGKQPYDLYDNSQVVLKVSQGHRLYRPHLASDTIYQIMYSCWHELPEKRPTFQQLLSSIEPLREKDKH
The note with it: at 0.1 µM.

Assay [15] addresses T1, Cytoplasmic tyrosine-protein kinase BMX (Homo sapiens). The conditions noted are these: at 1 µM.
For assay [16], the target named is Protein-tyrosine kinase 6 (Homo sapiens) (UniProt Q13882). The conditions noted are these: at 0.1 µM.
For assay [17] the target is unchanged. The note with it: at 1 µM.
Assay [18] concerns the target Tyrosine-protein kinase BTK (Homo sapiens) (UniProt Q06187). The conditions noted are these: at 0.1 µM.
The target is the same in assay [19]. The note with it: at 1 µM.
The target in assay [20] is Tyrosine-protein kinase CSK (Homo sapiens) (UniProt P41240). The conditions noted are these: at 0.1 µM.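 Also: value given is the averaged percent inhibition of CSK kinase activity, from the GSK PKIS kinase inhibitor set screening panel.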
Chain of Tyrosine-protein kinase CSK (Homo sapiens) (P41240 2-450 limits assumed): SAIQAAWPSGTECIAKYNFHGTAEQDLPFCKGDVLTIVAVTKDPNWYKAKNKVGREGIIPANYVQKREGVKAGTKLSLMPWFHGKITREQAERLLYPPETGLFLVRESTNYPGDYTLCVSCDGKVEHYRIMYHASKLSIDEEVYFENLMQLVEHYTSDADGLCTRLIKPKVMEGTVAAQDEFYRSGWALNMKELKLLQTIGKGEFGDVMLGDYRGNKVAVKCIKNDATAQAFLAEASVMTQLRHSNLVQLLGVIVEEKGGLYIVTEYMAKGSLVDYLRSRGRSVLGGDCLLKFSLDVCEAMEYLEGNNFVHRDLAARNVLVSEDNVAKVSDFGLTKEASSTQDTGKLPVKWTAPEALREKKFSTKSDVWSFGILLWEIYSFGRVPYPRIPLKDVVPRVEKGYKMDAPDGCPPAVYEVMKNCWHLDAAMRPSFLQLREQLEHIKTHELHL

Chain of Protein-tyrosine kinase 6 (Homo sapiens) (Q13882 whole entry, looked up): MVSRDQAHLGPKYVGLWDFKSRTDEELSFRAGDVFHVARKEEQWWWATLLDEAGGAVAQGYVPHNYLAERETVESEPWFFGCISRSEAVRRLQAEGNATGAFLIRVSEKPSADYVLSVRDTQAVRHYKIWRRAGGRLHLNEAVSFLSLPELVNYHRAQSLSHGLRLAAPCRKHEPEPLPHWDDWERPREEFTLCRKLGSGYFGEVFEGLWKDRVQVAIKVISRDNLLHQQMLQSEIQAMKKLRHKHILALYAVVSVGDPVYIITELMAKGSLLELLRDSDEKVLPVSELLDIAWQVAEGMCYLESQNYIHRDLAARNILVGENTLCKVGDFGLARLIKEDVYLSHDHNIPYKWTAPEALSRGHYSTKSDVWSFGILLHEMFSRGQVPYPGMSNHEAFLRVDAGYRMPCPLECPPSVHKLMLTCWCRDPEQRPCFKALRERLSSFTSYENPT
Chain of ALK tyrosine kinase receptor (Homo sapiens) (Q9UM73 19-1620 limits assumed): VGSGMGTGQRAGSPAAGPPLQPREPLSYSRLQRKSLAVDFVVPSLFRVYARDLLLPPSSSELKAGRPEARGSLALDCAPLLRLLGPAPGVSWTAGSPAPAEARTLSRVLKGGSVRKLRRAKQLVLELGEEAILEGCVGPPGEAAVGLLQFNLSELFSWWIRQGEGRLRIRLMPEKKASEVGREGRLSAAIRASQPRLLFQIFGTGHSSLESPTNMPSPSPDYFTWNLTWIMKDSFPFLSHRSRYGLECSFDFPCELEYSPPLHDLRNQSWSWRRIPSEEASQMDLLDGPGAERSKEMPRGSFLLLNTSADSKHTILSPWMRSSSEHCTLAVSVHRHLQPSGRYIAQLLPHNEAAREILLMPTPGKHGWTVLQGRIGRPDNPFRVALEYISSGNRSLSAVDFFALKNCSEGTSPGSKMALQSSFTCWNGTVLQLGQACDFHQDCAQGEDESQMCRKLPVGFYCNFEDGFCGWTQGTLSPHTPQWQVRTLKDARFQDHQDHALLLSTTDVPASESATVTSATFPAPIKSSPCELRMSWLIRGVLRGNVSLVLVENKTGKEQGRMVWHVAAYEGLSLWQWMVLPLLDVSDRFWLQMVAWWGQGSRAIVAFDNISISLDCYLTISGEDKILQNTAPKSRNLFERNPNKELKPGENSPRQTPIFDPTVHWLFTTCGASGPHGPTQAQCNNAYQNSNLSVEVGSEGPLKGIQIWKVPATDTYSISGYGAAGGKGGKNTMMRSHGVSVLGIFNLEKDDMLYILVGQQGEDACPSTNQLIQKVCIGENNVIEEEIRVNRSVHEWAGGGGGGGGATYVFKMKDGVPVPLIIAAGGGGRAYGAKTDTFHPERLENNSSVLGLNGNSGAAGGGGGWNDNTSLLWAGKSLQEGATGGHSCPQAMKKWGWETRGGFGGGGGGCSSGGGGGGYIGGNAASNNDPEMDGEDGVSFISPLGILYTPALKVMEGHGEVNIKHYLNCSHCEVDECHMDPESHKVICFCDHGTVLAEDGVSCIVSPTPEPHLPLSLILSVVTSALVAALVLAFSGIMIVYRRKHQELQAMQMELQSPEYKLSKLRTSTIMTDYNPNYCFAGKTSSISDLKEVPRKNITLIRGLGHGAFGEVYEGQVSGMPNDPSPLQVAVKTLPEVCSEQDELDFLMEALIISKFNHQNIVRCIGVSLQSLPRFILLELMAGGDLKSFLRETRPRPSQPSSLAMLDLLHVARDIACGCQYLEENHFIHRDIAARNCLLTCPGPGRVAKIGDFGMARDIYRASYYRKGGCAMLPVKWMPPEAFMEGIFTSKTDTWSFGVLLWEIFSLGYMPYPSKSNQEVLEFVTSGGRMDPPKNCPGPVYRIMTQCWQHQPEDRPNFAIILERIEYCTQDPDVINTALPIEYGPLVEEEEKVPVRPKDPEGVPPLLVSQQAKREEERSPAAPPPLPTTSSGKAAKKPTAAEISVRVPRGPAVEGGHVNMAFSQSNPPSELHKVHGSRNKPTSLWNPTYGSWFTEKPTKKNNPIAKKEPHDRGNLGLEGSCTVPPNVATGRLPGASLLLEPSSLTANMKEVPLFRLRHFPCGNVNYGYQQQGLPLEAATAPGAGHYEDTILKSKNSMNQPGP
Chain of Tyrosine-protein kinase receptor UFO (Homo sapiens) (P30530 whole entry): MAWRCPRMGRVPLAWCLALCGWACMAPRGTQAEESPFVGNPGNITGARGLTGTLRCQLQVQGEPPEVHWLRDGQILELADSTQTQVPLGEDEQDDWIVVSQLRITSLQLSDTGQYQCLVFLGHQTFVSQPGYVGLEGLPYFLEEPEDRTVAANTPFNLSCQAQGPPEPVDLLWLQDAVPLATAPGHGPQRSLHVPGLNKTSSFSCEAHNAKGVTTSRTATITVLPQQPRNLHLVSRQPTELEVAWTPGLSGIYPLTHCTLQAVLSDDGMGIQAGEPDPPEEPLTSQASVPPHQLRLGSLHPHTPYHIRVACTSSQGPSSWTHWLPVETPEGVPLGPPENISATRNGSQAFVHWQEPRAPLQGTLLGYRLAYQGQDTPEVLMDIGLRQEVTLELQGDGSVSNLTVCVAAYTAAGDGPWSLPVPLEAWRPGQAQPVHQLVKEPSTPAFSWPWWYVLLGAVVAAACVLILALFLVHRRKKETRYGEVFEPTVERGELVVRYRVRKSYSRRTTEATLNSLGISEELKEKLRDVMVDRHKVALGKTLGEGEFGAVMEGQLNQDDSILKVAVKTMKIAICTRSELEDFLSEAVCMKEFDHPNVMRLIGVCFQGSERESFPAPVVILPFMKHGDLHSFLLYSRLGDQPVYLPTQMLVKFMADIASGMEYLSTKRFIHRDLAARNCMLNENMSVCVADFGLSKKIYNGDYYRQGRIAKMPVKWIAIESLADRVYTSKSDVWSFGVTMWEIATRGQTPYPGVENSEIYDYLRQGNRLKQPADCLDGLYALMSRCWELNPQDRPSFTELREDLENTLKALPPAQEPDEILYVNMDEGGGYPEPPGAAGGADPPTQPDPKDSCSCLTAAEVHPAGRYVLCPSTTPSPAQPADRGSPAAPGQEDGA
Chain of Tyrosine-protein kinase Blk (Homo sapiens) (P51451 2-505 limits assumed): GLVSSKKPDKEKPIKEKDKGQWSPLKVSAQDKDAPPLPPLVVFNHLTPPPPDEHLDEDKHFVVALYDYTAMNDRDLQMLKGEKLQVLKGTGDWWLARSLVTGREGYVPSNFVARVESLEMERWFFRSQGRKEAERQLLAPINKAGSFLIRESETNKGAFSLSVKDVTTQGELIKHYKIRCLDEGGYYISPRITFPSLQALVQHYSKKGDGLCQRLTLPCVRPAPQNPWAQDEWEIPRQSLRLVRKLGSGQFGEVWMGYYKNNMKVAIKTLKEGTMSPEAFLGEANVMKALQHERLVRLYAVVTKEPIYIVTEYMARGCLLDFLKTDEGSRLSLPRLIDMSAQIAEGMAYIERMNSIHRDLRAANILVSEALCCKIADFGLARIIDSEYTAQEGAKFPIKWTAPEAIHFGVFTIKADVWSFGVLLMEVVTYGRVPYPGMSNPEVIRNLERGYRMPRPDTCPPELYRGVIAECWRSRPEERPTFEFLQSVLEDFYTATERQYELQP
Chain of Tyrosine-protein kinase ABL2 (Homo sapiens) (P42684 whole entry): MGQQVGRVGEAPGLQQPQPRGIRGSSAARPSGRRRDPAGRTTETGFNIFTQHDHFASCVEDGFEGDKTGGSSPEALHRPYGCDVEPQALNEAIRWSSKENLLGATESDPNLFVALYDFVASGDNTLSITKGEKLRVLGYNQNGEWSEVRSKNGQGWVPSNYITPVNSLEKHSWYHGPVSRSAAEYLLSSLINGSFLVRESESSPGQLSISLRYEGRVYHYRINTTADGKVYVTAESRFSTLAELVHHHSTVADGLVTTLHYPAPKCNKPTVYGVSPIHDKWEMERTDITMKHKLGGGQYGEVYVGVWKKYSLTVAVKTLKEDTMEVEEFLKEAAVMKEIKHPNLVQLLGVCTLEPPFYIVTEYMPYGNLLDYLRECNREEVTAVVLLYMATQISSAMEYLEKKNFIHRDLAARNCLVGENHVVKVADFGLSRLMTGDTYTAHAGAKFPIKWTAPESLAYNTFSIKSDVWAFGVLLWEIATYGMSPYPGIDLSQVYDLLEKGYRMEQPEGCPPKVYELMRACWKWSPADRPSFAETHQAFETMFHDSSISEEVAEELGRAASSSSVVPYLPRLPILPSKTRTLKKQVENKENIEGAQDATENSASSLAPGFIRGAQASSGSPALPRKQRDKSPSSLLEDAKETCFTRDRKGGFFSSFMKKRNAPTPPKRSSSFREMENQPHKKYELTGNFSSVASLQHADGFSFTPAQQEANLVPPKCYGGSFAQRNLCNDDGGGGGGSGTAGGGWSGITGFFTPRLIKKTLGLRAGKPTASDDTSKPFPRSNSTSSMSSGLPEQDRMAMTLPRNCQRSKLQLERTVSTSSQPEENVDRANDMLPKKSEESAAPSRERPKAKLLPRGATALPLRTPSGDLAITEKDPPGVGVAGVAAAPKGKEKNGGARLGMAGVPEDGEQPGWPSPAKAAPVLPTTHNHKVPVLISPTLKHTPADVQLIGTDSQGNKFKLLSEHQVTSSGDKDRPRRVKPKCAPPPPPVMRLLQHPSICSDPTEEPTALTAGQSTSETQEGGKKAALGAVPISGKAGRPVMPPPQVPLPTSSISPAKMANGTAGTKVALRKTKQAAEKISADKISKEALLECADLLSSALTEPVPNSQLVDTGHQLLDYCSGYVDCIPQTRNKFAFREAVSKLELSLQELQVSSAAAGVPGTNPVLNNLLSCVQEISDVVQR

In the case of `COc1cccc(-c2c[nH]c3c(N/N=C/c4ccncc4)ncnc23)c1`, the inhibition (in general, the change of the read-out against control, counted positive when it falls) in assay [1] was 57.7%; in [2] it was 73%; in assay [3], 93.2%; in assay [4], 57.6%; in [5], 81.7%; in assay [6], 0.85%. In addition, the inhibition was 1.19% in assay [7]; 41.8% in assay [8]; 78.6% in [9]; -2.43% in assay [10]; 3.21% in assay [11]; 7.63% in assay [12]. Besides, the inhibition in assay [13] is 57.9%; in [14], 8.13%; in assay [15], 45.1%; in assay [16], 2.51%; in [17], 4.81%; in assay [18], 0.88%. For the same compound, the inhibition in [19] was 2.48%; in [20], 4.78%.
Regarding `[O-][S+]1CCN(Cc2ccc(-c3ccc4ncnc(Nc5ccc(OCc6cccc(F)c6)c(Cl)c5)c4c3)o2)CC1`, the inhibition in assay [1] amounted to 3.02%; in assay [2], 4.31%; in assay [3] it was 4.49%; in [4], 2.52%; in [5] it was 5.75%; in assay [6], 3.34%. In addition, the inhibition in [7] was 7.82%; in assay [8], 1.01%; in [9] it was 7.14%; in assay [10] it was -4.66%; in assay [11], -4.13%; in assay [12], 1.74%. Further, the inhibition in assay [13] is 7.66%; in assay [14], 7.13%; in [15], 7.73%; in assay [16], 4.81%; in assay [17], 7.3%; in assay [18], -0.42%. In addition, the values for the inhibition in assay [19] and in assay [20] were 0.99% and 6.74%, respectively.
For the compound `COc1cc(N2CCN(C(C)C)CC2)ccc1Nc1nc(Nc2ccc(F)cc2C(N)=O)c2cc[nH]c2n1`, the inhibition in assay [1] came out at 7.02%; in assay [2] it was 0.29%; in assay [3], 1.6%; in [4], 3.76%; in [5], 3.4%; in [6], 88.3%. The inhibition in [7] is 88.8%; in [8], -0.12%; in [9] it was 2.78%; in assay [10], 3.89%; in [11] it was 42.4%; in [12], 1.9%. The inhibition in assay [13] was 3.73%; in [14], 1.88%; in assay [15], 5.02%; in assay [16], 4.84%; in assay [17] it was 31.2%; in [18] it was -0.63%. Besides, the inhibition in [19] was -0.07%; in [20] it was 1.42%.
For the compound `CCn1cc(-c2ccnc3[nH]ccc23)c(-c2cccc(NC(=O)Nc3ccc(OCc4ccccc4)cc3)c2)n1`, the inhibition in assay [1] was -0.74%; in [2] it was 0.58%; in assay [3], 0.94%; in assay [4] it was 1.03%; in assay [5], 2.88%; in assay [6], 0.6%. Besides, the inhibition in [7] was found to be 0.71%; in [8], 0.39%; in assay [9], 6.44%; in assay [10], 0.7%; in assay [11], 0.9%; in assay [12], 2.54%. For the same compound, the inhibition is 18.7% in assay [13]; 1.09% in [14]; -0.27% in assay [15]; 3.04% in assay [16]; 16.2% in [17]; 0.34% in assay [18]. For the same compound, the inhibition is 3.3% in assay [19] and -0.47% in assay [20].
As to `Fc1ccc(-c2nn3ncccc3c2-c2ccnc(Nc3ccc4c(c3)OCCO4)n2)cc1`, the inhibition in [1] worked out at 53.4%; in assay [2] it was 29.3%; in [3] it was 72.2%; in [4], 11.8%; in assay [5], 62.6%; in [6] it was 4.64%. The inhibition in [7] is 7.86%; in assay [8], 10.4%; in assay [9], 56.1%; in assay [10], -9.81%; in assay [11], -5.61%; in [12] it was 14.4%. Besides, the inhibition was 71.2% in assay [13]; 15% in assay [14]; 49.4% in [15]; 17.1% in [16]; 67.8% in assay [17]; -1.09% in assay [18]. In addition, the inhibition in assay [19] is 5.26%; in assay [20] it was 3.81%.
Consider `CCn1c(-c2nonc2N)nc2cnc(Oc3cccc(NC(=O)c4ccc(N(C)C)cc4)c3)cc21`, for which the inhibition in [1] worked out at 1.03%; in assay [2], 2.77%; in assay [3], 6.27%; in assay [4] it was 1.77%; in assay [5], 3.99%; in assay [6] it was 0.57%. Besides, the inhibition in assay [7] is 1.96%; in [8] it was 2.48%; in assay [9], 2.42%; in assay [10], -3.9%; in assay [11], -3.3%; in assay [12] it was 0.9%. Besides, the inhibition was 2.27% in assay [13]; 1.63% in assay [14]; 1.66% in assay [15]; -0.08% in [16]; -0.57% in assay [17]; -0.86% in assay [18]. Further, the inhibition in [19] was -0.69%; in assay [20], 2.19%.
